# Whole data set: some 1,400 sequences, median “thermal melting temperature (Tm) of peptide-HLA complex” near 60, cut for the lowest 2% near 45. The full list was thinned out, with the lowest values kept by preference.
# B1: unnamed (peptide)
# chain: APFEPLASGIL
# B2: unnamed (peptide)
# chain: SPRPALPALLV
# B3: unnamed (peptide)
# chain: QPRNLLLAL
# B4: unnamed (peptide)
# chain: RPSLLPLH
# B5: unnamed (peptide)
# chain: VPNWHRDLV
# B6: unnamed (peptide)
# chain: KPMPSLPQL
# B7: unnamed (peptide)
# chain: VPRAILVDL
# B8: unnamed (peptide)
# chain: NPRQPLPASGL
# B9: unnamed (peptide)
# chain: SPRPPAEGF
# B10: unnamed (peptide)
# chain: RPNGTKVAVL
# B11: unnamed (peptide)
# chain: RPKTPPVVI
# B12: unnamed (peptide)
# chain: FPIPAAEVDRL
# B13: unnamed (peptide)
# chain: RPAANPIQFTL
# B14: unnamed (peptide)
# chain: IPRSITVLV
# B15: unnamed (peptide)
# chain: MPHVPITTL
# B16: unnamed (peptide)
# chain: LPQYRLISI
# Target: HLA-B*07:02
# Assay: thermal melting temperature (Tm) of peptide-HLA complex; higher = more thermostable pHLA complex
# Settings: C1R-B*07:02
# 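Note: lysates heated 10 min at 37–73 °C, complexes pulled down with pan-HLA I antibody, peptide signal by DIA-MS relative to 37 °C, Tm where half the complex is unfolded.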
row,Sequence,thermal melting temperature [°C]
1,B3,61.2
2,B2,59.4
3,B11,59.6
4,B8,58.3
5,B4,61.5
6,B15,61.3
7,B10,60.1
8,B12,62.2
9,B5,58.3
10,B13,59.8
11,B14,62.4
12,B7,62.4
13,B16,61.3
14,B9,55.8
15,B1,60.7
16,B6,44.9
